Test results published in PubChem BioAssay AID1981 (Southern Research Specialized Biocontainment Screening …, 2009).
Screen size: about 2,200 compounds; about 480 (22%) were called active. The rule behind the calls is not given here. These entries were drawn from the full list. Measured potencies and affinities stand elsewhere.

Experiment: S. Typhimurium GFP fluorescence dose response in modified counterscreen for PhoP regulon inhibitor project (AID 1981)
Details: 4 h; series mostly up to 150 µM
With `Cc1cc(C(=O)NCc2cccs2)cs1` the outcome was “inactive”.
In the case of `CCCc1cc(N2CCN(c3ccccn3)CC2)n2nc(C)c(-c3ccccc3)c2n1`, the outcome is reported as “inactive”.
With `COc1ccc(CNc2nc3c(c(=O)[nH]c(=O)n3C)n2CCCc2ccccc2)cc1` the outcome was “inactive”.
With `COc1nc(-c2ccccc2)ccc1-c1noc(C)n1` the outcome was “inactive”.
With `NCCCCCc1nnc(SCc2ccc(Cl)cc2Cl)o1` the outcome was “inactive”.
With `Cc1ccc([N+](=O)[O-])cc1-c1ccc(/C=C(\C#N)c2[nH]nc(N)c2C#N)o1` the outcome was “inactive”.
With `CNC(=O)CN(c1ccc(F)cc1)S(=O)(=O)c1cc(C)ccc1OC` the outcome was “inactive”.
With `CCN1C(=O)N/C(=C/c2ccc(Sc3ccc(C)cc3)o2)C1=O` the outcome was “inactive”.
With `O=C(CCCCCNc1nc(=S)[nH]c2ccccc12)NCCc1c[nH]c2ccccc12` the outcome was “inactive”.
With `Cc1ccc2nc(NNC(=O)c3ccc(S(=O)(=O)N4CCc5ccccc5C4)cc3)sc2c1` the outcome was “inactive”.
For `C=CCNCC#CCOc1ccc(OC)cc1`, the outcome was “inactive”.
With `Cn1cccc1C(=O)OCc1csc(-c2ccccc2)n1` the outcome was “inactive”.
With `Cc1ccc(S(=O)(=O)NCc2ccc(C(=O)N3CCN(c4ccccn4)CC3)cc2)cc1` the outcome was “inactive”.
For `O=C(CCCN1Cc2ccccc2C1)c1ccc(F)cc1`, the outcome was “inactive”.
With `CCOC(=O)N1CCC(NC(=O)CCC(=O)c2ccccc2)CC1` the outcome was “inactive”.
In the case of `CN1C(=S)N(c2ccccc2)C(=O)/C1=C/c1ccco1`, the outcome is reported as “inactive”.
With `Cc1ccc(C(=O)Nc2ccccc2C(N)=O)o1` the outcome was “inactive”.
For `COc1cccc(-n2c(SCc3cc(=O)oc4cc(O)c(O)cc34)nc3ccccc3c2=O)c1`, the outcome was “inactive”.
For `Cc1cccc(-n2c(N)cc(=O)[nH]c2=S)c1`, the outcome was “inactive”.
With `C/C(=N\NC(=O)c1ccccc1)c1ccc2c(c1)OCO2` the outcome was “inactive”.
With `CCOc1ccccc1NS(=O)(=O)c1ccc(Br)s1` the outcome was “inactive”.
For `CC(C)NCCCOc1ccc(Cl)cc1Br`, the outcome was “inactive”.
In the case of `CCCCNCCCOc1cccc(Cl)c1Cl`, the outcome is reported as “inactive”.
For `Clc1ccc(Nc2ccc(NCc3ccccc3)nn2)cc1`, the outcome was “inactive”.
In the case of `Clc1ccc(OCCCn2ccnc2)c(Br)c1`, the outcome is reported as “inactive”.
For `O=C(COc1ccc(Br)cc1Cl)NC(=O)NCc1ccccc1`, the outcome was “inactive”.
For `Clc1cc(Br)ccc1OCCn1ccnc1`, the outcome was “inactive”.
For `CCCCCNS(=O)(=O)c1cc(C)ccc1OC`, the outcome was “inactive”.
In the case of `O=C1Nc2ccccc2C(O)(C(=O)N2CCCCC2)N1c1ccccc1` (stereo not drawn), the outcome is reported as “inactive”.
With `Cc1cc(C2=NNC(=NC3CC3)SC2)c(C)n1Cc1ccco1` the outcome was “inactive”.
With `Cc1cccc(OCCCSc2nc3ccc(C)cc3[nH]2)c1` the outcome was “inactive”.
For `C=C(C)Cn1c(CCn2c3ccccc3c3ccccc32)n[nH]c1=S`, the outcome was “inactive”.
With `N#C/C(=C\c1c(Cl)cccc1Cl)c1nc2ccccc2[nH]1` the outcome was “inactive”.
For `COCc1cc(C)nc(N2CCc3ccccc32)c1C#N`, the outcome was “inactive”.
With `CCOc1ccc2nc(COC(=O)c3ccco3)c(C(C)=O)[n+]([O-])c2c1` the outcome was “inactive”.
For `Cc1ccc(NC(=O)CCN2CCc3ccccc3C2)cc1`, the outcome was “inactive”.
In the case of `COc1ccc2cc(C)c3nnc(SCC(=O)Nc4nc(-c5ccccc5)cs4)n3c2c1`, the outcome is reported as “inactive”.
With `COc1ccc(-c2csc(NC(=O)C3CCCO3)n2)cc1` (stereo not drawn) the outcome was “inactive”.
With `CN(C)CC(=O)Nc1nc(-c2ccccc2)cs1` the outcome was “inactive”.
In the case of `CCOC(=S)SCC(=O)Nc1nc(-c2ccccc2)cs1`, the outcome is reported as “inactive”.
For `Cc1ccc(C[n+]2cc(-c3ccc(Cl)cc3)n3c2CCC3)cc1`, the outcome was “inactive”.
For `CCCCCOC(=O)C1=C(C)Nc2nnnn2C1c1ccc(OC)c(OC)c1OC` (stereo not drawn), the outcome was “inactive”.
In the case of `Cc1ccc(Nc2nc(CSc3nnc(-c4ccc(F)cc4)n3C)cs2)cc1`, the outcome is reported as “inactive”.
With `CSc1cccc(NC(=O)COc2cccc3ccccc23)c1` the outcome was “inactive”.
With `COc1ccc(OC)c(NC(=S)NCCCN2CCOCC2)c1` the outcome was “inactive”.
For `COc1ccccc1NC(=S)NNC(=O)c1c(Cl)c(C)nn1C`, the outcome was “inactive”.
With `C=CCN(CC=C)Cc1c[nH]c2ccccc12` the outcome was “inactive”.
For `Cc1cc(C)[n+](C2C3CC4CC(C3)CC2C4)o1` (stereo not drawn), the outcome was “inactive”.
With `Cc1cccc(-n2c(N)cc(=O)[nH]c2=S)c1C` the outcome was “inactive”.
For `CCOC(=O)c1c(N)ssc1=S`, the outcome was “inactive”.
In the case of `O=C1c2ccccc2NC(c2ccc(-c3cccc(Cl)c3)o2)N1O` (stereo not drawn), the outcome is reported as “inactive”.
For `COc1cccc(C2Nc3ccccc3C(=O)N2O)c1O` (stereo not drawn), the outcome was “inactive”.
For `CCOC(=O)c1ccc2c(c1)C(=O)N(C1CCCCC1)C2=O`, the outcome was “inactive”.
With `O=C(OCCN1C(=O)c2ccccc2C1=O)c1ccc(S(=O)(=O)N2CCCCCC2)cc1` the outcome was “inactive”.
With `Cc1ccc([N+](=O)[O-])cc1NC(=O)CN(C(=O)c1ccc(Cl)cc1)C1CCCCC1` the outcome was “inactive”.
For `Cc1cc(NC(=O)c2ccccc2-c2ccccc2)ccc1Br`, the outcome was “inactive”.
With `CN1c2ccccc2C(=O)NC1c1ccc([N+](=O)[O-])s1` (stereo not drawn) the outcome was “inactive”.
For `CCN(CC)Cc1c[nH]c2c(C(=O)OC)cccc12`, the outcome was “inactive”.
With `O=C(C1CCN(C2CC(=O)N(Cc3ccccc3)C2=O)CC1)N1CCCCCC1` (stereo not drawn) the outcome was “inactive”.
In the case of `N#Cc1c(N)n[nH]c1-c1cc2c([nH]1)CCCC2`, the outcome is reported as “inactive”.
With `O=C(NCc1ccco1)c1c2c(nc3ccccc13)CCC2` the outcome was “inactive”.
With `Cc1[nH]c2ccccc2c1C(=O)CN1CCSCC1` the outcome was “inactive”.
In the case of `c1ccc(C2CNCc3c2ccc2ccccc32)cc1` (stereo not drawn), the outcome is reported as “inactive”.
With `CCOc1ccc(CSC(CC(=O)O)C(=O)O)cc1` (stereo not drawn) the outcome was “inactive”.
With `O=C(CCN1C(=O)c2ccccc2S1(=O)=O)Nc1ccc2c(c1)OCCO2` the outcome was “inactive”.
With `CCOC(=O)c1cc2ccc(OC)c(OC)c2c(=O)s1` the outcome was “inactive”.
With `COc1cccc(NC(=O)CNC(=O)c2cccs2)c1` the outcome was “inactive”.
For `Cc1ccccc1Cn1nc(C)c(NC(=O)c2noc3c2CCc2ccccc2-3)c1C`, the outcome was “inactive”.
With `O=C1C(c2ccc(F)cc2)N(Cc2ccc3c(c2)OCO3)C(=O)CN1C1CCCCCC1` (stereo not drawn) the outcome was “inactive”.
For `COc1ccc(NC2=NC3(CCCCC3)N=C(N)N2)cc1`, the outcome was “inactive”.
For `CCOC(=O)c1c(C)[nH]c(C)c1C(=O)CSc1ncccn1`, the outcome was “inactive”.
For `Cc1cccn2cc(CSc3nnc(Nc4ccc(C(C)C)cc4)s3)nc12`, the outcome was “inactive”.
In the case of `CC1CCN(C(=O)c2ccc3c(c2NCCO)C(=O)c2ccccc2C3=O)CC1`, the outcome is reported as “inactive”.
In the case of `CSc1nsc(SCC(=O)Nc2ccc(C(C)=O)cc2)n1`, the outcome is reported as “inactive”.
In the case of `CN(C(=O)/C=C/c1ccccc1)C1CCS(=O)(=O)C1` (stereo not drawn), the outcome is reported as “inactive”.
In the case of `Cc1cc(C)nc(N(C#N)C(C)C(=O)N(C)C)n1` (stereo not drawn), the outcome is reported as “inactive”.
For `Cc1c(C)n(Cc2ccccc2)c2ncnc(N)c12`, the outcome was “inactive”.
For `O=c1[nH]c(CN2CC=C(c3ccccc3)CC2)nc2cc(C(F)(F)F)ccc12`, the outcome was “inactive”.
For `COc1ccc(Nc2nc(-c3cccc([N+](=O)[O-])c3)nc3ccccc23)cc1`, the outcome was “inactive”.
With `COc1ccccc1Nc1nc(NCc2ccco2)c2ccccc2n1` the outcome was “inactive”.
For `BrC(=C\c1ccccc1)/C=N/N1CCN(c2ccccn2)CC1`, the outcome was “inactive”.
With `C/C(CC(=O)Nc1ccc(Cl)c(C(F)(F)F)c1)=N\NC(=O)c1cccc(O)c1` the outcome was “inactive”.
For `N=c1n(CCO)c2ccccc2n1Cc1ccc(Cl)cc1`, the outcome was “inactive”.
In the case of `N=c1n(Cc2ccc(Cl)cc2)c2ccccc2n1CC(O)c1ccco1` (stereo not drawn), the outcome is reported as “inactive”.
For `C#CCN1C(=O)C(O)(CC(=O)c2ccc(OC)c(OC)c2)c2ccccc21` (stereo not drawn), the outcome was “inactive”.
With `CCCCCCCCOC(=O)C1=C(C)Nc2nnnn2C1c1cccs1` (stereo not drawn) the outcome was “inactive”.
With `COc1ccc(Oc2ccccc2/C=N/O)cc1` the outcome was “inactive”.
In the case of `COC(=O)c1ccc(COC(=O)c2ccccn2)cc1`, the outcome is reported as “inactive”.
With `CCNC(=S)NNC(=O)c1ccc(OC(F)F)cc1` the outcome was “inactive”.
For `CC(C)NC(=O)CSc1nc(N)c(NC(=O)c2ccccc2F)c(=O)[nH]1`, the outcome was “inactive”.
With `Cc1cc(C)c2c(=O)[nH]c(SCC(=O)Nc3ccc(N(C)C)cc3)nc2n1` the outcome was “inactive”.
In the case of `CCOC(=O)C1=C(C)NC(=S)NC1c1ccc(OC(=O)c2ccco2)cc1` (stereo not drawn), the outcome is reported as “inactive”.
With `COc1ccc(NC2=NC(=S)N(c3cccc(C)c3)C23CCCCC3)cc1` the outcome was “inactive”.
In the case of `Cc1cccc(NC(=O)c2ccc(Cn3cc(C(F)(F)F)ccc3=O)cc2)c1`, the outcome is reported as “inactive”.
With `O=C(O)/C=C/C(=O)Nc1cccc(C(F)(F)F)c1` the outcome was “inactive”.
In the case of `CN(C)CC(C(=O)c1ccccc1)c1ccccc1` (stereo not drawn), the outcome is reported as “inactive”.
For `Cc1ccc(C(=O)NCc2ccc(Cl)cc2)o1`, the outcome was “inactive”.
With `Cc1ccc(C(=O)Nc2ccc3c(c2)OCO3)o1` the outcome was “inactive”.
For `CCCCCn1c(C(C)NC(=O)CCC)nc2ccccc21` (stereo not drawn), the outcome was “inactive”.
With `Cc1ccc2cccnc2c1NC(=S)NC(=O)c1ccccc1` the outcome was “inactive”.
With `O=C(NC(c1ccc(Cl)cc1)c1c(O)ccc2ccccc12)c1ccccc1` (stereo not drawn) the outcome was “inactive”.
For `O=C(CCc1ccccc1)Nc1nc2ccc(S(=O)(=O)N3CCOCC3)cc2s1`, the outcome was “inactive”.
In the case of `Cc1nc(SCC(=O)NC(C)c2ccccc2)c2oc3ccccc3c2n1` (stereo not drawn), the outcome is reported as “inactive”.
For `CCCN(CCC)CCCNS(=O)(=O)c1ccc2c(c1)oc(=O)n2C`, the outcome was “inactive”.
With `NC(=O)c1ccccc1NC(=O)/C=C/C(=O)O` the outcome was “inactive”.
For `O=C(/C=C/c1ccccc1)N1CCN(c2c(Cl)cccc2[N+](=O)[O-])CC1`, the outcome was “inactive”.
For `C=CCn1c(C)cc(C(=O)CSc2nc(N)cc(N)n2)c1C`, the outcome was “inactive”.
For `Clc1ccc(Nc2ncnc3c2cnn3-c2ccccc2)cc1`, the outcome was “inactive”.
For `CCCNC(=O)CN(C1CCCCC1)S(C)(=O)=O`, the outcome was “inactive”.
For `CCCCC(=O)NCCNC(=O)c1cc(OCC(F)(F)F)ccc1OCC(F)(F)F`, the outcome was “inactive”.
For `Cn1c(COc2ccccc2)nnc1SCc1nc2ccccc2[nH]1`, the outcome was “inactive”.
In the case of `Cc1ccc(C)c(/C=C/C(=O)c2ccccc(=O)c2O)c1`, the outcome is reported as “inactive”.
With `COc1ccc(C2=Nc3nc(-c4ccccc4)cn3C(c3ccc(OC)cc3)C2)cc1` (stereo not drawn) the outcome was “inactive”.
With `N/C(=N\OC(=O)N1c2ccccc2Sc2ccccc21)c1ccccc1` the outcome was “inactive”.
In the case of `CCc1nn2cc(C(=O)c3cc(Cl)ccc3O)cnc2c1-c1ccc(F)cc1`, the outcome is reported as “inactive”.
With `CCN(C(C)=O)c1nc(CSc2nnc(NC(C)C)s2)cs1` the outcome was “inactive”.
For `CC1CCC(NC(=O)C2c3ccccc3C(=O)N2Cc2cccs2)CC1` (stereo not drawn), the outcome was “inactive”.
With `Cn1ncc(Br)c1C(=O)NCc1cccs1` the outcome was “inactive”.
